In all, about 69,000 compounds went through this assay and about 8,600 (12%) showed an effect of 50% or more. The sample as a whole holds a higher share of strong results than the screen did.
What follows are compounds tested on Plasmodium berghei (assay: Screen against P. berghei liver stage (PbLuc), transformed with Luciferase, at 10uM). Details: tested at 10 uM.
Format: functional, HepG2

Compound | INHIBITION [%]
CCCc1ccc(S(=O)(=O)NC(=O)CCc2cscn2)cc1 | 16.2
Cc1nc2cc(C(=O)N(CCC#N)CC3CCCO3)ccc2[nH]1 (stereo not given) | -0.371
CCn1ncc(CN2CCc3c(nc(-c4cccnc4)[nH]c3=O)C2)c1C | 23.3
Cc1ccnc(OC[C@@]23CCO[C@@H]2CCN(c2ncc(F)cn2)C3)n1 | 16.9
Cc1cccc(CNC2CC(=O)N(CCc3cccc(Cl)c3)C2)n1 (stereo not given) | -13
CCNC(=O)CNC(=O)c1ccn(S(=O)(=O)c2ccc(C)cc2)c1 | 2.69
CN1CCC/C1=N\S(=O)(=O)c1ccc(NC(=O)Cc2cccs2)cc1 | -6.14
COc1ccc(CCNC(=O)CC(NC(N)=O)c2ccccc2)cc1 (stereo not given) | 29.1
O=C(c1ccc(S(=O)(=O)NCCc2ccncc2)cc1)N1CCCC1 | 57.6
Cc1c(NC(=O)NC2CN3CCC2CC3)cccc1C(=O)N1CCCC1 (stereo not given) | 21.5
COCC(NC(=O)c1cn(-c2cccc(Cl)c2F)nn1)C1CC1 (stereo not given) | 51.2
CCc1[nH]c2c(CNc3cncc(C(=O)N(C)C)n3)cc(C)cc2c1C | 14.3
O=C(CSCC1CC1)N1CCC2(CCCN(C3CCOCC3)C2=O)C1 (stereo not given) | 1.48
CCOC(=O)[C@]12CCCN(Cc3nccs3)C[C@H]1CN(CCN(C)C)C2 | 15.1
Cc1ccc(F)c2c1CCCN2Cc1cc(=O)n(C)c(=O)n1C | 38.8
CCn1ncc(S(=O)(=O)N[C@@H]2CCC[C@@H](n3ccnc3)[C@@H]2O)c1C | 28.7
O=C(c1ccc(=O)[nH]n1)N1CCNCC1c1ccccc1 (stereo not given) | 8.12
CN(Cc1coc(-c2ccccc2)n1)C1CCCN(c2cccnn2)C1 (stereo not given) | 24
CCC(CC)C(O)CNC(=O)Nc1cccc(-c2nccn2C)c1 (stereo not given) | 50.8
CC(=O)N1CC(=O)N(c2ccsc2)CC12CCN(Cc1ccccn1)C2 (stereo not given) | -2.17
Cc1nn(C)cc1-c1ccnc(N(C)Cc2cccs2)n1 | 35.5
CCCC1(CO)CCCN(c2ncccc2F)C1 (stereo not given) | -29.9
CCOCCNC(=O)[C@@H]1CCCN1c1nccc(Nc2ccccc2)n1 | 6.55
COc1ccc(C(=O)C2CCCN(Cc3cccc(F)c3)C2)c(OC)c1 (stereo not given) | 76.9
Cc1nc(C2CCCN(C(=O)CCCn3cccn3)C2)no1 (stereo not given) | 53.5
CCCN(CCO)C(=O)c1cc(COc2ccc3c(c2)CCCC3)on1 | 33
Cc1noc(C)c1CN1CCn2cc(CN3CCCCC3)nc2C1 | -33.1

Compound | INHIBITION [%]
Fc1cnc(N2CCO[C@H]3[C@H](OCCN4CCCC4)CC[C@@H]32)nc1 | 4.68
COc1ccc(Cl)cc1-n1c(COC(C)C)n[nH]c1=O | 26.4
CCc1nc(CN2CCC(C(=O)N(C)C)CC2)cs1 | 11.8
N#CCSCCCN1CCC(C(=O)N2CCCCCC2)CC1 | 51.8
CC(C)n1ncc2cc(NC(=O)N3CCC(CO)CC3)cnc21 | 29.7
COc1ccc(OC)c(-n2c(COC(C)C)n[nH]c2=O)c1 | 45.4
O=C([C@H]1CCCO1)N1CCCC2(CCN(Cc3ccncc3)C2=O)C1 (stereo not given in full) | 10.3
CC(C)c1cc(C(=O)N[C@@H]2CC[C@@H](Oc3ccccc3)[C@@H]2O)on1 | -10.955
CN1CC[C@H]2[C@H](C[C@@H](Cn3cncn3)N2c2nccs2)C1 | 69.7
COc1ccc(OCCNCCn2cccn2)cc1 | 0.932
COc1cc(CNCC(O)c2ccccc2F)cc2c1OCO2 (stereo not given) | -9.37
Cc1ncccc1NC(=O)C1=NOC2(CCN(Cc3nccs3)C2)C1 (stereo not given) | 9.1
CCOc1ccc(C(=O)N2CCN(c3nccn3C)CC2)cc1 | 14.3
COC[C@]1(O)CCN(c2cc(OC)ncn2)CC1(C)C | -31.7
Cc1nc(CNC2CC(=O)N(CCc3cccc(Cl)c3)C2)c[nH]1 (stereo not given) | 43.4
CCOC(=O)[C@]12CCCN(Cc3cccs3)C[C@H]1CN(C(C)C)C2 | 64.3
O=C(CCn1cncn1)NCC1CCS(=O)(=O)C1 (stereo not given) | 84.2
NC(=O)c1c(NC(=O)C2CCCO2)sc2c1CCc1ccccc1-2 (stereo not given) | -57.9
O=C(O)c1cc(S(=O)(=O)Nc2ccc(F)cc2Cl)cc2c1OCCO2 | 23.5
O=C(NCc1cncc2c1CCN(C1CCOCC1)C2)c1ccno1 | 34.5
CCCS(=O)(=O)N1CC(=O)N(CCCc2ccccc2)CC(O)C1 (stereo not given) | 48.7
O=C(NCC1CC1)C1=NOC2(CCN(S(=O)(=O)Cc3ccccc3)C2)C1 (stereo not given) | 22.5
CN(Cc1ccc(Cl)s1)C1CCCN(c2cccnn2)C1 (stereo not given) | 17.4
CCOC(=O)[C@]12CCCN(Cc3nccs3)C[C@H]1CN(C(C)=O)C2 | -1.64
CC(=O)NCCNc1nccc(CCC(F)(F)F)n1 | -41.8
O=C(NCc1csc(Br)c1)Nc1cn[nH]c1 | 17.5
COc1ccc(CN2C[C@@H](OCc3ccccn3)[C@H]3COC[C@H]32)cc1 | 34.7

Compound | INHIBITION [%]
CNC(=O)C1Cn2ccnc2C2(CCN(Cc3ccncc3)CC2)O1 (stereo not given) | 36.9
CC[C@H](C)[C@H](NC(=O)c1ccccc1-n1cnnn1)C(=O)OC | -14.2
CCC(C)[C@H](NC(=O)c1cc(Br)ccc1-n1cnnn1)C(=O)OC (stereo not given in full) | 34.7
CC[C@H](C)[C@H](NC(=O)c1cccc(-n2cnnn2)c1)C(=O)OC | 30.5
Cn1cccc1C(=O)NCc1ccnc(C2CCCOC2)n1 (stereo not given) | 39.8
COCCC1(C(=O)O)CCCN(CCc2ccccc2)C1 (stereo not given) | 31.6
CC1(C)CN(C(=O)Nc2cc(C(F)(F)F)c[nH]c2=O)CCO1 | 4.97
COc1ccc(F)cc1C(=O)C1CCCN(Cc2ccc(C)s2)C1 (stereo not given) | 43.9
Cc1ccccc1S(=O)(=O)N1CCc2c(ncnc2N(C)C)C1 | 66.1
COCCn1cncc1CN1CCC(C(C)=O)(c2ccccc2)CC1 | 50.7
CCNc1cc2c(nn1)CCN(C(=O)c1cc3ccccc3o1)C2 | 17.4
C=C/C=c1\c(=C/C)oc2c(NCc3ccccc3)ncnc12 | 60.3
CCc1cc(N(C)Cc2ccncn2)n2nccc2n1 | 10.4
O=C(O)c1cnc(N2CCC(c3nccn3CC3CC3)CC2)c(Cl)c1 | 25.9
CC(=O)N1CCCC(c2ncncc2-c2ccncc2)C1 (stereo not given) | 26.8
NC(=O)C(NC1CCN(CC2CCCCC2)CC1)c1ccc(F)cc1 (stereo not given) | -55.1
CC(C)C(=O)N1CCCC2(CC(C(=O)NCc3cccnc3)=NO2)C1 (stereo not given) | 8.67
CC(C)(C)[S+]([O-])CCNC(=O)c1csc(NC2CC2)n1 (stereo not given) | -12.1
CCN1CCN(S(=O)(=O)c2ccc(Cc3cc(C)n[nH]c3=O)cc2)CC1 | 9.96
CN(C)CCOCc1ncn2c1CN(c1ncc(F)cn1)CCC2 | 23.3
Cc1nn(CCO)c(C)c1CNCc1cccnc1N(C)C | 19.2
O=C(Nc1ccc(Cn2cccn2)cc1)N1CCC(CO)CC1 | 57.8
O=C(COCc1ccccc1)NCc1ccc(O)c(F)c1 | -7.93
COCC(=O)N1CCC(O)(CN2CCN(c3ccccc3)CC2)C1 (stereo not given) | 39.7
O=C(CSc1ccncc1)N1C[C@@H]2CC[C@H]1CN(Cc1cccnc1)C2 | 9.54
CC(C)n1cnnc1C1CCCN(S(=O)(=O)CC2CCCC2)C1 (stereo not given) | 76.5
O=S(=O)(NCCc1cn2ccccc2n1)N1CCOCC1 | 1.74

Compound | INHIBITION [%]
O=C1CC2(CCSC2)C(=O)N1Cc1coc(-c2ccc(F)cc2)n1 (stereo not given) | -19.7
COC1(CNC(=O)NCCc2ccccc2)CCSC1 (stereo not given) | 8.31
N#Cc1c(N2CCOCC2)nsc1-c1cccnc1 | -31.3
Cc1cc(C(=O)NCc2ccc(F)cc2)c2c(C3CCNC3)noc2n1 (stereo not given) | 41.6
Fc1cnc(N2CCC3(CC2)CN(Cc2ccccn2)CCO3)nc1 | -3.51
N#CC1(c2ccccc2)CCN(C(=O)C2CCCN(CC(N)=O)C2)CC1 (stereo not given) | 61
Cn1cc(CCNCc2cc(Br)c3c(c2)OCO3)cn1 | 37.6
O=C(c1sccc1C1CC1)N1CCCN(Cc2cscn2)CC1 | -4.16
COc1ccccc1CCNS(=O)(=O)N1CCOCC1 | 8.38
Cc1nnc(CN2C[C@@H]3CC[C@H]2CN(C2Cc4ccccc4C2)C3)o1 | 66.1
COc1cc(F)ccc1CC(=O)N1CC[C@H]2C(=O)NCCO[C@H]2C1 | 52.1
CCC(C)[C@H](NC(=O)c1cc(F)ccc1-n1cnnn1)C(=O)OC (stereo not given in full) | 46.1
NC(=O)CN1CCCC(C(=O)N2CCC(O)(Cc3ccccc3)CC2)C1 (stereo not given) | 8.07
CCN(CCNC(=O)c1cccnc1OCCOC)C1CC1 | 34.7
Cc1nn(C)cc1-c1ccnc(N(C)Cc2ccoc2)n1 | 51.8
Cc1noc(C2CCN(C(=O)c3ccc(N(C)C)nc3)CC2)n1 | 6.92
COC(=O)[C@@H]1Cc2[nH]cnc2CN1Cc1cc2ccccc2o1 | 56.8
NC(=O)N1CCCN(C2CCc3ccc(F)cc32)CC1 (stereo not given) | 84.2
Cn1cc(N2CCN(c3ccc(C#N)c(Cl)c3)CC2=O)cn1 | -11.6
Cc1cccc(N2CCC(N3CCC4(CCCNC4=O)C3)CC2)c1C (stereo not given) | 32.7
CS(=O)(=O)N1CCN(C(=O)c2cnn3c2OCCC3)CC1 | 31.6
CN(Cc1ncc(-c2ccccc2)o1)C1CCCN(c2cccnn2)C1 (stereo not given) | 43.2
Cc1ccc(-n2nc(C)c3c2NC(=O)CC3c2cnc(N)s2)cc1 (stereo not given) | 62.6
COc1ccc(C(=O)C2CCCN(CCc3ccccc3)C2)c(OC)c1 (stereo not given) | 71.3

From ChEMBL document CHEMBL4513216, “Probing the Open Global Health Chemical Diversity Library for Multistage-Active Starting Points for Next-Generation Antimalarials” (ACS Infect Dis, 2020)
